Test results from PubChem BioAssay (Tox21).
“And” between values parts separate entries of the source, which are not always exact repeats. Identical values can stand only once. Results filed as inconclusive are left out. Where a structure was tested more than once in an assay, its records may differ in their call. The source made the active and inactive calls. Unless noted, calls follow the shape of the dose curve; as a rule, active = well fitted curve in the direction sought with a large enough effect in the repeat runs; inconclusive = weak or mixed curves; inactive = no such curve, though single readings can be large; an effect the other way counts as inactive or inconclusive.

Tests used:
[1] = qHTS assay to identify small molecule agonists of the androgen receptor (AR) signaling pathway in the presence of an antagonist - cell viability counter screen (AID 1259379); also: nearly all actives have a fitted effect of over 25% in size; also: potency is read from the fitted curve at half-maximal effect
Outline: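 MDA-kb2 cells (MMTV-luciferase, AR/GR), 3,000/well, 5 h attachment, then 3.0 µM nilutamide (final) and compounds at 15 concentrations. Viability by CellTiter-Fluor fluorescence after 16 h at 37 °C, 0% CO2, in the reporter wells.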

[2] = qHTS assay to identify small molecule agonists of the estrogen receptor beta (ER-beta) signaling pathway - cell viability counter screen (AID 1259380); also: nearly all actives have a fitted effect of over 30% in size; also: potency is read from the fitted curve at half-maximal effect
Outline: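 ER-beta-UAS-bla HEK293T cells in medium with 2% charcoal-stripped FBS, pre-incubated 6 hr, then treated 16 hr at 37C. Cytotoxicity read in the same wells by CellTiter-Glo luminescence after 30 min at room temperature.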

[3] = qHTS assay to identify small molecule antagonists of the estrogen receptor beta (ER-beta) signaling pathway - cell viability counter screen (AID 1259382); also: nearly all actives have a fitted effect of over 55% in size; also: potency is read from the fitted curve at half-maximal effect
Outline: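 ER-beta-UAS-bla HEK293T cells in 2% charcoal-stripped FBS medium, treated with compound plus 1 nM 17-beta-estradiol for 16 h at 37C. Viability read by CellTiter-Glo luminescence after 30 min at room temperature in the same wells.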

[4] = target: Estrogen receptor (Homo sapiens) (UniProt P03372); test: qHTS assay to identify small molecule agonists of the estrogen receptor alpha (ER-alpha) signaling pathway in the presence of an antagonist (AID 1259383; calls by dose curve; also: nearly all actives have a fitted effect of over 15% in size; also: potency is read from the fitted curve at half-maximal effect; as to activation: top concentration of the series differs between compounds)
Outline: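 VM7Luc4E2 cells express endogenous full-length ER-alpha with an ERE-luciferase reporter and were hormone-deprived for 5 days. Compounds at 15 concentrations were added with 10.0nM ICI-182,780 for 22hr at 37C. Luminescence was read with ONE-Glo.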

[5] = qHTS assay to identify small molecule agonists or antagonists of the thyroid stimulating hormone receptor (TSHR) signaling pathway - wild type cell line counter screen (AID 1259384; calls by dose curve)
Outline: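 Wild-type Hek293 cells, 800/well, 18 h at 37C, then compound with Ro20-1724 for 30 min RT. cAMP by HTRF (cAMP-d2/anti-cAMP cryptate), 1 h RT, fluorescence read. 15 concentrations, triplicates.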

[6] = target: Thyrotropin receptor (Homo sapiens) (UniProt P16473); test: qHTS assay to identify small molecule antagonists of the thyroid stimulating hormone receptor (TSHR) signaling pathway (AID 1259385; calls by dose curve; also: nearly all actives have a fitted effect of over 20% in size)
Outline: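 TSHR-HEK293 cells (800/well) plated 18 h, then compounds with Ro20-1724 and TSH at 1.5 ng/mL final, 30 min at room temperature. cAMP quantified by HTRF (cAMP-d2/anti-cAMP-cryptate, 1 h); 15 concentrations in triplicate.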

[7] = qHTS assay to identify small molecule agonists of the estrogen receptor alpha (ER-alpha) signaling pathway in the presence of an antagonist - cell viability counter screen (AID 1259386);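 also: cells exposed to compounds for 22 h at 37 °C before the viability read; nearly all actives have a fitted effect of over 30% in size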; also: potency is read from the fitted curve at half-maximal effect
Outline: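 Cell viability in VM7Luc4E2 cells (endogenous full-length ER-alpha) measured by CellTiter-Fluor fluorescence in the same wells as the luciferase screen. Cells pre-cultured 5 days in charcoal-stripped serum, then treated 22 h with compounds at 15 concentrations plus 10.0nM ICI-182,780.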

[8] = target: Progesterone receptor (Homo sapiens) (UniProt P06401); test: qHTS assay to identify small molecule agonists of the progesterone receptor (PR) signaling pathway (AID 1346784; calls by dose curve; also: nearly all actives have a fitted effect of over 30% in size; also: potency is read from the fitted curve at half-maximal effect)
Outline: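 Agonist mode, quantitative HTS format in a HEK 293T line expressing a UAS-controlled beta-lactamase reporter; 16 hr compound exposure at 37C in 2% charcoal-stripped FBS, then LiveBLAzer B/G FRET fluorescence.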

[9] = qHTS assay to identify small molecule antagonists of the progesterone receptor (PR) signaling pathway - cell viability counter screen (AID 1346798); also: series mostly up to about 92 µM; nearly all actives have a fitted effect of over 50% in size
Outline: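 Same-well multiplex: after 16 hr at 37C with compound and R5020 stimulation, HEK293T cells carrying a UAS-bla reporter received LiveBLAzer substrate (2 hr RT), then CellTiter-Glo (30 min RT) for luminescent viability.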

[10] = qHTS assay to identify small molecule agonists of the progesterone receptor (PR) signaling pathway - cell viability counter screen (AID 1346799; calls by dose curve; also: nearly all actives have a fitted effect of over 45% in size)
Outline: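 Counter screen for cytotoxicity: compound-treated PR-UAS-bla HEK293T cells (16 hr, 37C, 5% CO2) were assayed with CellTiter-Glo, luminescence measured after 30 min at room temperature.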

[11] = qHTS assay to identify small molecule antagonists of the TGF-beta/Smad signaling pathway - cell viability counter screen (AID 1346824); also: nearly all actives have a fitted effect of over 50% in size
Outline: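 SBE-bla HEK 293T cells, incubated overnight, then compound plus 0.25 ng/mL TGF-beta1 (stock added) for 5 hr at 37 C. Viability was read in the same wells by CellTiter-Glo luminescence after 30 min at room temperature.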

[12] = qHTS assay to identify small molecule agonists of the TGF-beta/Smad signaling pathway - cell viability counter screen (AID 1346829); also: top concentration of the series differs between compounds; nearly all actives have a fitted effect of over 45% in size
Outline: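 After overnight seating at 37 C and 5% CO2, reporter cells got compounds for 5 hr and FRET substrate for 2 hr; cell viability then came from CellTiter-Glo luminescence.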

[13] = qHTS assay to identify small molecule agonists of the TGF-beta/Smad signaling pathway (AID 1346859; active = well fitted activation curve with a large enough effect in the signal ratio in the repeat runs, not every such curve was filed as active; the % refers to the signal ratio; also: series mostly up to about 77 µM)
Outline: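 Smad-responsive beta-lactamase reporter cells (HEK 293T) received compounds from DMSO stocks after overnight attachment, were incubated 5 hr, then treated 2 hr with FRET substrate before dual-emission fluorescence measurement (405 nm excitation).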

[14] = target: Thyrotropin-releasing hormone receptor (Homo sapiens) (UniProt P34981); test: qHTS assay to identify small molecule antagonists of the thyrotropin-releasing hormone receptor (TRHR) signaling pathway (AID 1346877; active = well fitted inhibition curve with a large enough effect in the repeat runs, not every such curve was filed as active; also: series mostly up to about 51 µM)
Outline: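 TRHR-expressing HEK293 cells loaded with calcium dye for 2 h at 37 C; compounds pre-incubated 5 min at room temperature before TRH challenge at 1 nM final. Intracellular calcium fluorescence read kinetically for 3 min; 15 concentrations in triplicate.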

[15] = qHTS assay to identify small molecule antagonists of the sonic hedgehog signaling (Shh) pathway (AID 1259369; calls by dose curve; also: nearly all actives have a fitted effect of over 45% in size; also: potency is read from the fitted curve at half-maximal effect)
Outline: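 NIH/3T3-derived Gli1-Luc reporter cells plated 4 h, dosed with compound, then stimulated with conditioned medium for 24 h at 37 C. Firefly luciferase luminescence read after 30 min with detection reagent at room temperature.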

[16] = target: Thyrotropin-releasing hormone receptor (Homo sapiens) (UniProt P34981); test: qHTS assay to identify small molecule agonists of the thyrotropin-releasing hormone receptor (TRHR) signaling pathway (AID 1346891; calls by dose curve; also: potency is read from the fitted curve at half-maximal effect; as to activation: series mostly up to about 58 µM)
Outline: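 Agonist-mode calcium mobilisation screen: TRHR-transfected HEK293 cells cultured overnight (18 h), dye-loaded for 2 h at 37 °C, exposed to compounds, and monitored by fluorescence for 3 min.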

[17] = target: Progesterone receptor (Homo sapiens) (UniProt P06401); test: qHTS assay to identify small molecule antagonists of the progesterone receptor (PR) signaling pathway (AID 1346795; active = well fitted inhibition curve with a large enough effect in the signal ratio in the repeat runs, not every such curve was filed as active; the % refers to the signal ratio; also: potency is read from the fitted curve at half-maximal effect)
Outline: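 HEK293T PR-UAS-bla reporter cells in charcoal-stripped serum (2%) received compound after a 6 hr settling period, followed by R5020 agonist at 1 nM final; 16 hr incubation preceded the FRET substrate step and fluorescence measurement.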

[18] = target: Estrogen receptor beta (Homo sapiens) (UniProt Q92731); test: qHTS assay to identify small molecule agonists of the estrogen receptor beta (ER-beta) signaling pathway (AID 1259377; active = well fitted activation curve with a large enough effect in the signal ratio in the repeat runs, not every such curve was filed as active; the % refers to the signal ratio)
Outline: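 A UAS-controlled beta-lactamase reporter in ER-beta-UAS-bla HEK293T cells reports receptor activation. Compounds act for 16 hr at 37C in 2% charcoal-stripped serum, and a FRET substrate is read by fluorescence after 2 hours.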

[19] = target: Estrogen receptor beta (Homo sapiens) (UniProt Q92731); test: qHTS assay to identify small molecule antagonists of the estrogen receptor beta (ER-beta) signaling pathway (AID 1259378; active = well fitted inhibition curve with a large enough effect in the signal ratio in the repeat runs, not every such curve was filed as active; the % refers to the signal ratio; also: potency is read from the fitted curve at half-maximal effect)
Outline: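 ER-beta-UAS-bla HEK293T cells in 2% charcoal-stripped FBS medium treated with compound plus 1nM final 17-beta-estradiol for 16 hr at 37C. Beta-lactamase reporter read by FRET substrate fluorescence after 2 hours at room temperature.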

[20] = target: Androgen receptor (Homo sapiens) (UniProt P10275); test: qHTS assay to identify small molecule agonists of the androgen receptor (AR) signaling pathway in the presence of an antagonist (AID 1259381; calls by dose curve; also: nearly all actives have a fitted effect of over 15% in size)
Outline: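 MDA-kb2 cells carrying MMTV-luciferase (AR/GR responsive), 3,000 cells/well, co-treated with 3.0 uM nilutamide final. Compounds at 15 concentrations, 16 hr at 37C without CO2. Luciferase luminescence read after 30 min with ONE-Glo.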

Measured: Potency

Estrogen receptor (Homo sapiens), sequence (P03372 whole entry, looked up): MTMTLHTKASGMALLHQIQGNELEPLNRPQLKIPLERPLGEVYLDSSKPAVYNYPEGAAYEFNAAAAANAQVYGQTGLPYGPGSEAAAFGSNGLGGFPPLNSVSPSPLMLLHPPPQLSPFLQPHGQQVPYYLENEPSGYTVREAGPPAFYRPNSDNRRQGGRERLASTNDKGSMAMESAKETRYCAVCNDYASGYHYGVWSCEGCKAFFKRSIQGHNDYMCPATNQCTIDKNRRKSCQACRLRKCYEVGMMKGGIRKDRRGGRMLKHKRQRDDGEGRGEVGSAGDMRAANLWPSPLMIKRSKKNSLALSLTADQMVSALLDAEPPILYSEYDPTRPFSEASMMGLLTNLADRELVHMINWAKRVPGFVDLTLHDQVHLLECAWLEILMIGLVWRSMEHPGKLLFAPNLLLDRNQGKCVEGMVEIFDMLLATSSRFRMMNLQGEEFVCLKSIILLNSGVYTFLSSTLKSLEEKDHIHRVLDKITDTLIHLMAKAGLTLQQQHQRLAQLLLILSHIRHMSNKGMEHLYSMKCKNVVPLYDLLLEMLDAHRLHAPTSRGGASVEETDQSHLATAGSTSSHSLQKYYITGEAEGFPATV
Progesterone receptor (Homo sapiens), sequence (P06401 whole entry, looked up): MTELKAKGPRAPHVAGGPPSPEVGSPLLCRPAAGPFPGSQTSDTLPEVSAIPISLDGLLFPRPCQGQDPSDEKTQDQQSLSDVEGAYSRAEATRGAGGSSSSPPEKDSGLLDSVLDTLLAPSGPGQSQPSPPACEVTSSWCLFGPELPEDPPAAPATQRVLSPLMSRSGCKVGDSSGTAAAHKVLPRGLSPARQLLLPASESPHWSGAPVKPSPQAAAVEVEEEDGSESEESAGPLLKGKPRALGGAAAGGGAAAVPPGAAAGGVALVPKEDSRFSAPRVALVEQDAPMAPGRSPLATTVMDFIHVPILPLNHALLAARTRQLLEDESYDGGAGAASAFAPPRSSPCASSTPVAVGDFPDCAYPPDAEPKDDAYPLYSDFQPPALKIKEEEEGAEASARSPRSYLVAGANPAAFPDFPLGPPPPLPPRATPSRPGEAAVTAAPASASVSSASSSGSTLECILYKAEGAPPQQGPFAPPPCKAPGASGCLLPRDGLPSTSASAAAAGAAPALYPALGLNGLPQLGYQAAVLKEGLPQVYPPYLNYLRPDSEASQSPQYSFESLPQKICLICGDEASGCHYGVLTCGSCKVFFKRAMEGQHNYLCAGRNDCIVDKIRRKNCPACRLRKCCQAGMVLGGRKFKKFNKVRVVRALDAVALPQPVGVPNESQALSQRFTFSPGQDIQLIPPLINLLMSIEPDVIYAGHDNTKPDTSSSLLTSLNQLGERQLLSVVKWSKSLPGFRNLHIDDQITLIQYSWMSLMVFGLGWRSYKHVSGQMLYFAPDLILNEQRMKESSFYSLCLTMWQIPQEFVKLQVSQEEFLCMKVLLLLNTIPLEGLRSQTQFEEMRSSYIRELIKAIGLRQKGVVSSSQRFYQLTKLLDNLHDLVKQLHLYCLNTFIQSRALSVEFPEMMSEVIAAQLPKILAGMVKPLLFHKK
Estrogen receptor beta (Homo sapiens), sequence (Q92731 whole entry, looked up): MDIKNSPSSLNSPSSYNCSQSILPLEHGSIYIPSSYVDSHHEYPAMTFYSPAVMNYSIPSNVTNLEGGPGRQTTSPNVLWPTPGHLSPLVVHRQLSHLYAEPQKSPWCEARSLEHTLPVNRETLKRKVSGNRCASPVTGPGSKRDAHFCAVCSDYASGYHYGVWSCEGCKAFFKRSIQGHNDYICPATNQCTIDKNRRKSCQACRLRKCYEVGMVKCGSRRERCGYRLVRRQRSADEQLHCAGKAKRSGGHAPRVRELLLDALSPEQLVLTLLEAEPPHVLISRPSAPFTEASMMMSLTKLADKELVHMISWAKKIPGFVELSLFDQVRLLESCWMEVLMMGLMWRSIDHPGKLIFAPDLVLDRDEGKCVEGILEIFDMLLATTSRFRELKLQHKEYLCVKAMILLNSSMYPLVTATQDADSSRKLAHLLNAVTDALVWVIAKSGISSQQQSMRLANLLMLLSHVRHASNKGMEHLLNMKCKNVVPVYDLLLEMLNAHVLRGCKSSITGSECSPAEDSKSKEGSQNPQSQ
Thyrotropin receptor (Homo sapiens), sequence (P16473 whole entry, looked up): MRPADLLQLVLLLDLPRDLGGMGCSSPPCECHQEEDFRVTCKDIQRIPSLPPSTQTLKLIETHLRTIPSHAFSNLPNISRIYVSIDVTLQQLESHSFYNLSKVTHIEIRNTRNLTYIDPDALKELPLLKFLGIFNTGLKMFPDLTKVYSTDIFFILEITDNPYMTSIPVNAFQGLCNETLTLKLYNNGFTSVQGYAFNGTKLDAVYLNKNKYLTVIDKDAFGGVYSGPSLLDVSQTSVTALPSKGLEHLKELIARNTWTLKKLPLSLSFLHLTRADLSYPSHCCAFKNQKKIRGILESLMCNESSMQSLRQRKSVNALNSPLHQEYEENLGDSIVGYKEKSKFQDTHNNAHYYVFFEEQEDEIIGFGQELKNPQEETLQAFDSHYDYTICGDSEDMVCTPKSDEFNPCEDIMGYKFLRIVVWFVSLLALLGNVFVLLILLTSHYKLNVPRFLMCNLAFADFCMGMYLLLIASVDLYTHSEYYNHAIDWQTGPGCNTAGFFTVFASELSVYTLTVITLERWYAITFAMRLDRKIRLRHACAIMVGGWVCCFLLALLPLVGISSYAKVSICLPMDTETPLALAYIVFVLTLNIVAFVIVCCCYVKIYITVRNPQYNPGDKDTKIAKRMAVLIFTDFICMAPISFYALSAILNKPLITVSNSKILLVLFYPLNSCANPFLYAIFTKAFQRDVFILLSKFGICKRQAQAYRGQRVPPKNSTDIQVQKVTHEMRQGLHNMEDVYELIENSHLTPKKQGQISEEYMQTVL
Thyrotropin-releasing hormone receptor (Homo sapiens), sequence (P34981 whole entry, looked up): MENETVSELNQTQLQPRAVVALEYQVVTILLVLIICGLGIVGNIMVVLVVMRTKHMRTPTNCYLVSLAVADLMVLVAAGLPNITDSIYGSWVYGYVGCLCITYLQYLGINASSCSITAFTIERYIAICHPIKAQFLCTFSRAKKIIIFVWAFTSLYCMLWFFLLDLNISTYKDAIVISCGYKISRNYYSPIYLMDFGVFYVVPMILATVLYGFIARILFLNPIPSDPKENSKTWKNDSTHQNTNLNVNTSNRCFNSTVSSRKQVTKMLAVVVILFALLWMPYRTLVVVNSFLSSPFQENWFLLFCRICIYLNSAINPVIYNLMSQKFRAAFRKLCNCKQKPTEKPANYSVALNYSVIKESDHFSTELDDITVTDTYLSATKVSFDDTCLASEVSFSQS
Androgen receptor (Homo sapiens), sequence (P10275 whole entry, looked up): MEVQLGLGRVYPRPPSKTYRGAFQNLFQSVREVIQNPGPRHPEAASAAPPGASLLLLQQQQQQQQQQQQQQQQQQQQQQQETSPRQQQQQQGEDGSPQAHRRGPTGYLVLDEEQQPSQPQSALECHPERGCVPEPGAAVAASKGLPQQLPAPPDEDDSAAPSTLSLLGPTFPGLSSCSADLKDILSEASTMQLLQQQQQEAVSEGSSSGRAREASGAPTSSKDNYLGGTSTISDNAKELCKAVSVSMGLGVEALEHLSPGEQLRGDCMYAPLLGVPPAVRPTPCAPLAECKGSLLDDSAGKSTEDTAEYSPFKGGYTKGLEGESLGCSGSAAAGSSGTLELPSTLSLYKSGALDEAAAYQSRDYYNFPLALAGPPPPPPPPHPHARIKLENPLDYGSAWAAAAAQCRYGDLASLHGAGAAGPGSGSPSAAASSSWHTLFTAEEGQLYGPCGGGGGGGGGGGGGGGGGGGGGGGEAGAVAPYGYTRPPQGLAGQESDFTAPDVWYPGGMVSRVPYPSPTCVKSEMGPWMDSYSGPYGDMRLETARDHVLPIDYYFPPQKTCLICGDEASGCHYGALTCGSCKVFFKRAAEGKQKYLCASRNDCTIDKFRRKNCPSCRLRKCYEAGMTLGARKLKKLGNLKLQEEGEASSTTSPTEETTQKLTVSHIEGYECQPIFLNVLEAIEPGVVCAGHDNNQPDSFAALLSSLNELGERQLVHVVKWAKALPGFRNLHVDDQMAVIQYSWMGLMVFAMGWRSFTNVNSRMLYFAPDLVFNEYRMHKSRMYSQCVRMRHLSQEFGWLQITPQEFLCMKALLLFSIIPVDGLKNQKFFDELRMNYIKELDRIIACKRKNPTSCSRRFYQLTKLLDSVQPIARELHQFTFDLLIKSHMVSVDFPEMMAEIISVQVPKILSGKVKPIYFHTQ

CC[C@@H](N)CO
not listed: [15] | [16] | [17] | [18] | [19] | [20]
inactive: all other assays above

O=C(Nc1ccccc1SSc1ccccc1NC(=O)c1ccccc1)c1ccccc1
active: [15] 4.88 µM and 5.45 µM
not listed: [1] | [2] | [10] | [17] | [18] | [19] | [20]
inactive: all other assays above

[Cl][In]([Cl])[Cl]
inactive: [1] | [3] | [4] | [7] | [17] | [11] | [12] | [13] | [14]
inactive and 27.3 µM (active): [8]

Oc1c(Cl)cc(Cl)cc1Sc1cc(Cl)cc(Cl)c1O
inactive: [18] | [4] | [5] | [6] | [11] | [12] | [13]
39.6 µM (active) and inactive: [16]
active: [19] 27.8 µM and 7.7 µM | [2] 54.6 µM and 61.1 µM | [3] 30.7 µM and 54.5 µM | [17] 21.7 µM and 49.3 µM

O
not listed: [4] | [15] | [18] | [19] | [20]
inactive: all other assays above

Nc1ccc2cc3ccccc3cc2c1
inactive: [15] | [1] | [3] | [5] | [7] | [9] | [10] | [11] | [12]
active: [4] 1.75 µM and 13.7 µM

CCC(C)(C)C(=O)O[C@H]1C[C@@H](C)C=C2C=C[C@H](C)[C@H](CC[C@@H]3C[C@@H](O)CC(=O)O3)[C@H]21
active: [2] 27.3 µM and 13.3 µM | [3] 11.9 µM
not listed: [10] | [15] | [17] | [19] | [20]
inactive: all other assays above

CCOc1ccc2c(c1)C(C)=CC(C)(C)N2
not listed: [6] | [13] | [15] | [17] | [18] | [19]
inactive: all other assays above

NC12CC3CC(CC(C3)C1)C2
inactive: [1] | [2] | [3] | [7] | [8] | [17] | [9] | [10] | [11] | [12] | [13]

COc1ccc(CCN(C)CCCC(C#N)(c2ccc(OC)c(OC)c2)C(C)C)cc1OC (stereo not drawn)
active: [7] 30.6 µM
inactive: [2] | [3] | [9] | [10] | [12] | [14]

CC[C@]1(O)C[C@@H]2CN(CCc3c([nH]c4ccccc34)[C@@](C(=O)OC)(c3cc4c(cc3OC)N(C)[C@H]3[C@@](O)(C(=O)OC)[C@H](OC(C)=O)[C@]5(CC)C=CCN6CC[C@]43[C@@H]65)C2)C1
active: [15] 37.6 nM | [7] 10.6 µM
inactive: [1] | [2] | [3] | [5] | [8] | [11] | [12] | [13] | [14]

c1ccc2cc3c(ccc4ccccc43)cc2c1
not listed: [4] | [6] | [14] | [16] | [17] | [18] | [19] | [20]
inactive: all other assays above

CC(C)(C)NCC(O)COc1ccccc1OCC1CCCO1 (stereo not drawn)
not listed: [15] | [20]
inactive: all other assays above

CC1=C(C=O)C(C)(C)CC=C1
not listed: [4] | [6] | [15] | [17] | [18] | [19] | [20]
inactive: all other assays above

Nc1cc(S(=O)(=O)O)cc2cc(S(=O)(=O)O)cc(O)c12
inactive and 27.3 µM (active): [1]
inactive and 4.33 µM (active): [2]
active: [7] 48.3 µM and 30.6 µM
not listed: [4] | [5] | [6] | [10] | [18] | [19] | [20]
inactive: all other assays above
